The nature of assay [1]: Primary qHTS for small molecule stabilizers of the endoplasmic reticulum resident proteome: Secreted ER Calcium Modulated Protein (SERCaMP) assay (AID 1508630). The essentials: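 GLuc-SERCaMP-expressing SH-SY5Y cells, pretreated 16 h with compound, are challenged with thapsigargin to empty ER calcium stores; after 4 h, coelenterazine is added directly to the medium and luminescence is imaged.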
(In general: qHTS replaces the single test concentration by a dilution series.)

In another assay the target is Papain (Carica papaya) (UniProt P00784). Description: Primary qHTS assay for inhibitors of the protease papain (AID 1645873).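 Also: papain turnover of Z-FR-AMC read as the AMC fluorescence gain over 10 min.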
Sequence of Papain (Carica papaya) (P00784 whole entry, looked up): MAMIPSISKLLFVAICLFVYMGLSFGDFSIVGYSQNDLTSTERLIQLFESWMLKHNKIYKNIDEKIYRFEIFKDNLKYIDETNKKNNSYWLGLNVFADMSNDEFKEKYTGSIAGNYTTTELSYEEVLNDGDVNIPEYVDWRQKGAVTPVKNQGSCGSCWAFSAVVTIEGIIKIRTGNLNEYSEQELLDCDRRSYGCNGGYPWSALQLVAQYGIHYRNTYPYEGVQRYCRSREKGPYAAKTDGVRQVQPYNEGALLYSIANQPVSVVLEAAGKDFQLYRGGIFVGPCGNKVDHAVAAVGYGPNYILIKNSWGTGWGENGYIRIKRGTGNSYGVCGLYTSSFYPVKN
Assay [2] has as its target Catechol O-methyltransferase (Homo sapiens) (UniProt P21964). The experiment in a line: Confirmatory Screen for Target Class Profiling of Small Molecule Inhibitors of Methyltransferases (AID 1745852; calls by dose curve; also: potency is read from the fitted curve at half-maximal effect). Conditions: MTase-Glo luminescence, SAH detection, recombinant enzyme; measured here: COMT max response; stronger effect = lower value.
Assay [3] addresses Guanidinoacetate N-methyltransferase (Homo sapiens) (UniProt Q14353). The assay is described as above. Conditions: MTase-Glo luminescence, SAH detection, recombinant enzyme; activity change, negative = inhibition: at 57.3 µM (top of the series) unless noted.
Assay [4] can be described thus: Primary qHTS for inhibitors of nuclear receptor binding SET domain protein 2 (NSD2) in an isogenic RCH-ACV NSD2 p.E1099K mutant (9B) (AID 1645876). Also: nearly all actives have a fitted effect of over 70% in size. Also: potency is read from the fitted curve at half-maximal effect.
Assay [5] can be described thus: Primary qHTS for inhibitors of nuclear receptor binding SET domain protein 2 (NSD2) in an RCH-ACV wild type WT cells (2C) (AID 1645877). Also: nearly all actives have a fitted effect of over 70% in size. Also: potency is read from the fitted curve at half-maximal effect.
Assay [6] in a line: A High-Content qHTS Against Drug Library for the Identification of Small Molecules that Inhibit DYT1 Early Onset Primary Dystonia-Associated Cell Pathology (AID 1645839; calls by dose curve). The essentials:
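Flp-In T-REx 293 cells with tetracycline-inducible EGFP-delE hTOR1A (WT EGFP-hTOR1A as reference), 800 cells/well; compound added with tetracycline, 48 h at 37 C. Fixed, permeabilized cells imaged; %pathology (punctate TorsinA) primary, cell count counterscreen.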

For assay [7], the target named is Cytochrome P450 2D6 (Homo sapiens) (UniProt P10635). The experiment in a line: Cytochrome P450 family 2 subfamily D member 6 (CYP2D6) small molecule antagonists: luciferase biochemical (cell-free) qHTS assay (AID 1645840; active = well fitted curve in the direction sought with a large enough effect in the repeat runs; an effect the other way counts as inactive or inconclusive; also: nearly all actives have a fitted effect of over 55% in size; also: potency is read from the fitted curve at half-maximal effect). The method, boiled down: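 P450-Glo luminescent screen: recombinant CYP2D6 enzyme–proluciferin substrate mix preincubated with compound 10 min at room temperature, then NADPH regeneration added for 1 h at room temperature. Detection reagent added for 20 min; luciferin light read as relative luminescence units.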
Sequence of Cytochrome P450 2D6 (Homo sapiens) (P10635 whole entry, looked up): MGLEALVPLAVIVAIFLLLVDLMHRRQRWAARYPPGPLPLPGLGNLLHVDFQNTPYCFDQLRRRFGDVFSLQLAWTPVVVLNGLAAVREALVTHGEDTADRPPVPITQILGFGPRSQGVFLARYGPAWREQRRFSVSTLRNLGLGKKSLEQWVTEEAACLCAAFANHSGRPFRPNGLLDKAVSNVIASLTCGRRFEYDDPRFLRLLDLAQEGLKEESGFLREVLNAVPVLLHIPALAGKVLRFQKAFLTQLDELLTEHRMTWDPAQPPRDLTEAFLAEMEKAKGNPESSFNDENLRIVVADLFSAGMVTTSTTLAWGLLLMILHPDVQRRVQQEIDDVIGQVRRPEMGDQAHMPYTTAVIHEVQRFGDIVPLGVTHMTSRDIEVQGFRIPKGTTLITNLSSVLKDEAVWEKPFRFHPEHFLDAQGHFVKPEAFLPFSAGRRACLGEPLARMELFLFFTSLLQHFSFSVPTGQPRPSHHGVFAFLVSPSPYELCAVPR

Assay [8] addresses Cytochrome P450 2C9 (Homo sapiens) (UniProt P11712). The experiment in a line: Cytochrome P450 family 2 subfamily C member 9 (CYP2C9) small molecule antagonists: luciferase biochemical (cell-free) qHTS assay (AID 1645842; active = well fitted curve in the direction sought with a large enough effect in the repeat runs; an effect the other way counts as inactive or inconclusive; also: nearly all actives have a fitted effect of over 55% in size; also: potency is read from the fitted curve at half-maximal effect). The method, boiled down: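 Luminescence, after 20 min with luciferin detection reagent, reflected CYP2C9 turnover during a 1 h NADPH-driven reaction at 37C. Enzyme-substrate mix contained 0.4% bovine serum albumin and was preincubated with compound 10 min at room temperature.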

Assay [9] in a line: Primary qHTS to identify inhibitors of SARS-CoV-2 cell entry (AID 1645846; calls by dose curve; also: nearly all actives have a fitted effect of over 45% in size; also: potency is read from the fitted curve at half-maximal effect). Conditions: activity change, negative = inhibition: at 57.1 µM (top of the series) unless noted. The essentials: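 HEK293-ACE2 (Expi293F, stable hACE2), 1500 cells/well, o/n 37C; cpd 23 nL pin, 1 h; MLV-PP w/ SARS-CoV-2-S (Wuhan-Hu-1, Δ19 C-term); 48 h 37C; Bright-Glo luminescence; normalized vs S-PP and bald PP.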

Assay [10] can be described thus: Confirmatory qHTS to identify inhibitors of SARS-CoV-2 cell entry (AID 1645844; calls by dose curve; also: potency is read from the fitted curve at half-maximal effect; nearly all actives have a fitted effect of over 45% in size). Conditions: SARS-CoV-2 pseudotyped particle cell entry, luciferase. The method, boiled down: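 HEK293-ACE2 cells were pretreated 1 h with compound, then infected with MLV-based pseudoparticles bearing C-terminally truncated Wuhan-Hu-1 spike for 48 h at 37C; luciferase luminescence normalized to spike PP and bald PP wells.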

Assay [11] in a line: VSVG counterscreen qHTS to identify inhibitors of SARS-CoV-2 cell entry (AID 1645847; calls by dose curve; also: potency is read from the fitted curve at half-maximal effect; nearly all actives have a fitted effect of over 65% in size). To be noted: VSV-G pseudotyped particle entry, luciferase. The essentials: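 Expi293F/hACE2 cells, overnight plating; cpd 1 h, 37C/5% CO2; + VSV-G PP (MLV pseudotyping), 48 h; supernatant removed, Bright-Glo luciferase read. Norm: VSV-G PP and bald PP wells.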
In general terms: A counterscreen serves to expose hits that act by an unwanted route or on another target.

The nature of assay [12]: Cytotoxicity counterscreen for inhibitors of SARS-CoV-2 cell entry (AID 1645845; calls by dose curve; also: nearly all actives have a fitted effect of over 50% in size). To be noted: outcome: dose series up to 57.1 µM unless noted. The essentials: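 HEK293-ACE2 cells (Expi293F stably expressing human ACE2) seeded overnight, then compound for 1 h plus 48 h at 37C. Viability as ATP content by luminescence; normalized to wells with cells and media-only wells.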

The structures appear in SMILES notation. Several values for one entry are separate records, joined by “and”; a condition that tells them apart may be missing. Equal entries are not always repeated. Records with an inconclusive call do not appear. A call without a number means that no potency is given here. Activity calls are given as the source filed them. Unless noted, calls follow the shape of the dose curve; as a rule, active = well fitted curve in the direction sought with a large enough effect; inconclusive = small, poorly fitted or top-dose-only effect, or another doubt; inactive = no such curve, though single readings can be large; an effect the other way counts as inactive or inconclusive.

Sequence of Cytochrome P450 2C9 (Homo sapiens) (P11712 whole entry, looked up): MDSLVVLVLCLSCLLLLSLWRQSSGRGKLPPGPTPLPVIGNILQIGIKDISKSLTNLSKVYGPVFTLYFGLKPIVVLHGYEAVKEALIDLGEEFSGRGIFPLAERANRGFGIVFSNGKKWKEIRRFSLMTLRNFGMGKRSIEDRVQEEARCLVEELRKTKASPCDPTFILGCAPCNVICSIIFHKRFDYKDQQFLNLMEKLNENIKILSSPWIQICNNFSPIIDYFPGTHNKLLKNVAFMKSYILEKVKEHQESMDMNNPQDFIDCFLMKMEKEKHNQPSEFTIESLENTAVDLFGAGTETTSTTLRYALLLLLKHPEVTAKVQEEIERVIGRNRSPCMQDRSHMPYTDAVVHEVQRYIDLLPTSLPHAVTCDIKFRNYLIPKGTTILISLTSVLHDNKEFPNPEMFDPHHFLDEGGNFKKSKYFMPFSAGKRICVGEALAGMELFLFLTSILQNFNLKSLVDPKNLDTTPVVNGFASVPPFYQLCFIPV
Sequence of Catechol O-methyltransferase (Homo sapiens) (P21964 whole entry, looked up): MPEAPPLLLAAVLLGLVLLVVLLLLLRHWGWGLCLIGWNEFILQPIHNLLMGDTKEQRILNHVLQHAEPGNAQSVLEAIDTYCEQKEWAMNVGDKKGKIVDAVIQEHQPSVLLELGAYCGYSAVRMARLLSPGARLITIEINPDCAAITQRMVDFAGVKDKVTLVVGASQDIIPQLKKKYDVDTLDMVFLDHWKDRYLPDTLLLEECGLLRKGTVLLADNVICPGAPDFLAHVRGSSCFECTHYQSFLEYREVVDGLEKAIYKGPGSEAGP

Turning to `C[N+]1(C)CCOC(O)(c2ccc(-c3ccc(C4(O)C[N+](C)(C)CCO4)cc3)cc2)C1` (stereo not given), the outcome in assay [1] was “inactive”. Moreover, the Potency result with Papain (Carica papaya) was “inactive”.

Turning to `NC(CCCCCP(=O)(O)O)C(=O)O` (stereo not given), in [1], the outcome is “inactive”. Moreover, the Potency entry with Papain (Carica papaya) is “inactive”.

Take `Ic1ccccc1CNC1C2CCN(CC2)C1C(c1ccccc1)c1ccccc1` (stereo not given): the outcome in [1] was “inactive”. Further, in the assay with Papain (Carica papaya), the Potency entry was “inactive”.

Consider `CC12NC(Cc3ccccc31)c1ccccc12` (stereo not given), for which, in assay [1], the outcome was “inactive”. Also, the Potency entry with Papain (Carica papaya) is “inactive”.

`CN(N=O)c1cc(O)ccc1O`: in assay [1], the outcome is “inactive”. Further, in the assay with Papain (Carica papaya), the Potency entry is “inactive”. Also, the activity in assay [2] is -96.7%. For the same compound, the Potency in assay [3] was 24.3 µM (active).

Consider `NC(C(=O)O)c1cc(=O)[nH]o1` (stereo not given), for which the outcome in assay [1] was “inactive”. In the assay with Papain (Carica papaya), the Potency entry is “inactive”.

For `CCCN1CCc2cccc3c2[C@H]1Cc1ccc(O)c(O)c1-3`, the outcome in assay [1] was “inactive”. Besides, the Potency result in the assay with Papain (Carica papaya) is “inactive”. Besides, the activity in assay [2] is 4.79%. In addition, the activity change, negative = inhibition in [3] is 5.72%.

As to `CCn1cnc2c(Nc3cccc(Cl)c3)nc(N[C@@H]3CCCC[C@@H]3N)nc21`, in assay [1], the outcome was “inactive”. Moreover, in the assay with Papain (Carica papaya), the Potency entry is “inactive”. Also, the activity in assay [2] came out at 7.4%. For the same compound, the activity change, negative = inhibition in [3] amounted to 4.82%.

With `Oc1ccc2c3c1O[C@H]1c4oc5ccccc5c4C[C@@]4(O)C(C2)N(CC2CC2)CCC314` (stereo not given in full), the outcome in [1] was “inactive”. Also, the Potency entry in the assay with Papain (Carica papaya) was “inactive”.

Consider `CCS(=O)(=O)Nc1cccc(C(=C2CCCCC2)c2cnc[nH]2)c1`, for which the outcome in [1] was “inactive”. In addition, in the assay with Papain (Carica papaya), the Potency entry is “inactive”.

`CCCN1CCC[C@@H](c2cccc(O)c2)C1`: in assay [1], the outcome is “inactive”. In addition, the Potency result with Papain (Carica papaya) was “inactive”. Besides, in [2], the activity is 4.08%. In assay [3], the activity change, negative = inhibition was 1.62%.

Consider `CC(C)(C)c1o[nH]c(=O)c1CC(N)C(=O)O` (stereo not given), for which the outcome in assay [1] is “inactive”. Also, the Potency entry with Papain (Carica papaya) was “inactive”.

As for `COc1ccc2c(c1)/C(=C/c1cnc[nH]1)C(=O)N2`, in [1], the outcome is “inactive”. Moreover, the Potency in assay [4] is 13 µM (active); in assay [5] it was 18.4 µM (active).

Turning to `CCCSP(=O)(OCC)SCCC`, in assay [6], the Potency entry was “inactive”. Moreover, the Potency in [7] is 58.4 µM (active).

As to `C#CC(C)(O)CC` (stereo not given), the Potency result in assay [7] and in [8] was “inactive” in each case.

Regarding `CNc1ccc2oc(C[C@H]3O[C@@]4(CC[C@H]3C)O[C@H]([C@H](C)C(=O)c3ccc[nH]3)[C@H](C)C[C@H]4C)nc2c1C(=O)O`, the outcome in assay [1] was “inactive”. Besides, in [2], the activity is -3.19%. Further, the Potency in [3] is 34.3 µM (active).

Turning to `OCCCCC#Cc1cncc(OC[C@@H]2CCN2)c1`, the Potency result in assay [7], in assay [8], in assay [4] and in [5] was “inactive” each time.

`CC(C)[C@@H](CN1CC[C@@](C)(c2cccc(O)c2)[C@@H](C)C1)NC(=O)[C@H]1Cc2ccc(O)cc2CN1`: the Potency in assay [7] was 6.01 µM (active); in assay [4], 18.3 µM (active); in assay [5] it was 14.5 µM (active). In addition, in [8], the Potency result is “inactive”.

Regarding `O=[N+]([O-])C(Br)(CO)CO`, the Potency result in assay [7] and in [9] was “inactive” in each case. The Potency in assay [8] was 6.74 µM (active).

Regarding `CCOc1ccccc1-n1c(C(C)N2CCN(C(=O)COc3ccc(Cl)cc3)CC2)nc2ccccc2c1=O` (stereo not given), the Potency result in [7] is “inactive”. Also, the Potency was 13.5 µM (active) in assay [8]; 0.0192 µM (active) in [10]; 10 µM (active) in [9]; 19.2 µM (active) in assay [11]; 916 nM (active) and 662 nM (active) in [4]; 365 nM (active) and 372 nM (active) in assay [5].

For `O=[N+]([O-])c1cc(I)c(O)c(I)c1`, in assay [7], the Potency result is “inactive”.

As to `CCNCC(O)c1cccc(O)c1` (stereo not given), the Potency entry in [7] and in assay [8] was “inactive” throughout. For the same compound, the outcome in assay [12] is “inactive”. In addition, the activity change, negative = inhibition in assay [9] was -13.6%.

As for `NCC(O)c1cccc(O)c1` (stereo not given), the Potency result in assay [7] and in [8] was “inactive” each time. Further, in assay [12], the outcome was “inactive”. Besides, in [9], the activity change, negative = inhibition was -19.3%.

Take `CCc1c(C(=O)C(N)=O)c2c(OCC(=O)OC)cccc2n1Cc1ccccc1`: the Potency entry in [7], in assay [4] and in assay [5] was “inactive” each time. In addition, the Potency in assay [8] is 13.5 µM (active).

In the case of `CCCCNCC(O)c1ccc(O)cc1` (stereo not given), the Potency in [7] was 9.52 µM (active). Also, the Potency entry in [8] and in assay [9] was “inactive” in each case.

`Cc1cccc(NC(=O)N[C@@H]2N=C(c3ccccc3)c3ccccc3N(C)C2=O)c1`: in assay [7], the Potency result is “inactive”. Besides, the Potency in assay [8] is 12 µM (active).

`OC1(c2ccc(Cl)cc2)c2ccccc2C2=NCCN21` (stereo not given): the Potency in [7] was 2.68 µM (active); in assay [8], 15.1 µM (active).

(Values after PubChem BioAssay (NCATS).)
